Test results reported in PubChem BioAssay (NCATS).
Results filed as inconclusive are left out. Calls of active or inactive are those of the source. Calls follow the shape of the dose curve; as a rule, active = well fitted curve in the direction sought with a large enough effect; inconclusive = small, poorly fitted or top-dose-only effect, or another doubt; inactive = no such curve, though single readings can be large; an effect the other way counts as inactive or inconclusive.

Experiments:
HaCat = test: Cytotoxic Profiling of Annotated Libraries Using Quantitative High-Throughput Screening (AID 1296008); conditions: Five cell lines viability, CellTiter-Glo ATP luminescence, 48-72 h; max response: stronger effect = lower value; also: nearly all actives have a fitted effect of over 60% in size
Summary of the method: (§1)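 Cells exposed to compounds for 48 or 72 hr at 37 degrees Celsius. Viability read as ATP-coupled luminescence with CellTiter-Glo after 10 min at room temperature.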

KB-3-1 = test: as above; conditions: Five cell lines viability, CellTiter-Glo ATP luminescence, 48-72 h; max response: stronger effect = lower value
Summary of the method: as §1

NIH3T3 = test: as above; conditions: Five cell lines viability, CellTiter-Glo ATP luminescence, 48-72 h; max response: stronger effect = lower value
Summary of the method: as §1

C33A = test: Primary qHTS to identify gynecologic anti-cancer compounds using libraries of approved drugs and bioactive compounds (AID 1345084); conditions: Gynecologic cancer cell panel viability, ATPlite luminescence, 48 h; series mostly up to 57.5 µM; also: nearly all actives have a fitted effect of over 55% in size
Summary of the method: (§2)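 Cytotoxicity screen measuring ATP content by luciferase luminescence. Each compound is applied at five concentrations for 48 h at 37 C with 5% CO2.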

CAOV3 = test: as above; conditions: Gynecologic cancer cell panel viability, ATPlite luminescence, 48 h; series mostly up to 57.5 µM
Summary of the method: as §2

CASKI = test: as above; conditions: Gynecologic cancer cell panel viability, ATPlite luminescence, 48 h; series mostly up to 57.5 µM
Summary of the method: as §2

Es-2 = test: as above; conditions: Gynecologic cancer cell panel viability, ATPlite luminescence, 48 h; series mostly up to 57.5 µM
Summary of the method: as §2

Hek293T = test: as above; conditions: Gynecologic cancer cell panel viability, ATPlite luminescence, 48 h, control line for the selectivity index; series mostly up to 57.5 µM
Summary of the method: as §2

JEG-3 = test: as above; conditions: Gynecologic cancer cell panel viability, ATPlite luminescence, 48 h; series mostly up to 57.5 µM
Summary of the method: as §2

HeLa = test: as above; conditions: Gynecologic cancer cell panel viability, ATPlite luminescence, 48 h; series mostly up to 57.5 µM
Summary of the method: as §2

OV90 = test: as above; conditions: Gynecologic cancer cell panel viability, ATPlite luminescence, 48 h; series mostly up to 57.5 µM
Summary of the method: as §2
% is scaled to controls: 0 for no effect and ±100 for the full control effect; potency is read from the fitted curve at half-maximal effect.

COc1ccc([C@H]2OC[C@H]3O[C@@H](O[C@H]4[C@@H]2NC[C@@H]4O)[C@H](O)[C@H]3O)cc1
active: Potency (HaCat) 2.55 µM | Potency (KB-3-1) 0.904 µM | Potency (NIH3T3) 1.14 µM | Potency (C33A) 7.08 µM | Potency (CAOV3) 2.82 µM | Potency (CASKI) 5.01 µM | Potency (Es-2) 4.47 µM | Potency (Hek293T) 3.16 µM | Potency (JEG-3) 5.01 µM

CN1CCN(S(=O)(=O)c2ccc(-c3cnc(N)c(C(=O)Nc4cccnc4)n3)cc2)CC1
active: Potency (NIH3T3) 0.632 µM
inactive: max response (HaCat) -21.1% | max response (KB-3-1) 3.5% | Potency (C33A) | Potency (CAOV3) | Potency (CASKI) | Potency (Es-2) | Potency (HeLa) | Potency (Hek293T) | Potency (OV90)

CC(=O)Nc1cccc(-c2csc(Nc3cc(C)ccn3)n2)c1
inactive: max response (HaCat) -25.9% | max response (KB-3-1) -18.5% | max response (NIH3T3) -21% | Potency (C33A) | Potency (CAOV3) | Potency (CASKI) | Potency (HeLa) | Potency (JEG-3) | Potency (OV90)

CN1CCN(C(=O)CN[C@@H]2C[C@H]2c2ccc(OCc3ccccc3)cc2)CC1
inactive: max response (HaCat) -3.34% | max response (KB-3-1) -22.7% | max response (NIH3T3) -9.45% | Potency (C33A) | Potency (CASKI) | Potency (Es-2) | Potency (HeLa) | Potency (Hek293T) | Potency (JEG-3) | Potency (OV90)

COc1cc(N2CCOCC2)ccc1NC(=O)c1csc(-c2cccnc2)n1
active: Potency (NIH3T3) 10.3 µM
inactive: max response (HaCat) -49.6% | max response (KB-3-1) 1.64% | Potency (C33A) | Potency (CASKI) | Potency (Es-2) | Potency (HeLa) | Potency (Hek293T) | Potency (JEG-3)

C/C=C(\C)C(=O)O[C@H]1C[C@](C)(O)[C@H]2CC=C(C)[C@H]2[C@@H]2OC(=O)[C@H](C)[C@H]21
inactive: max response (HaCat) 2.74% | max response (KB-3-1) -0.753% | max response (NIH3T3) 0.0048% | Potency (C33A) | Potency (CAOV3) | Potency (CASKI) | Potency (Es-2) | Potency (HeLa) | Potency (Hek293T) | Potency (JEG-3) | Potency (OV90)

OC1CCC(Nc2nc(-c3ccccc3)nc3[nH]ccc23)CC1 (centres undefined)
inactive: max response (HaCat) -12.5% | max response (KB-3-1) 7.97% | max response (NIH3T3) -18.3% | Potency (C33A) | Potency (CAOV3) | Potency (Es-2) | Potency (HeLa) | Potency (Hek293T) | Potency (JEG-3) | Potency (OV90)

O=C([C@@H]1CCCN(c2ccc3[nH]c(C4(n5cc(Cl)cn5)CC4)nc3n2)C1)N1CCCC1
inactive: max response (HaCat) -7.93% | max response (KB-3-1) -11.1% | max response (NIH3T3) -6.68% | Potency (C33A) | Potency (CAOV3) | Potency (CASKI) | Potency (Es-2) | Potency (HeLa) | Potency (Hek293T) | Potency (JEG-3) | Potency (OV90)

COc1cc2ncnc(Nc3ccc(O)c(Br)c3)c2cc1OC
active: Potency (HaCat) 3.66 µM | Potency (NIH3T3) 11.6 µM
inactive: max response (KB-3-1) 0.483% | Potency (C33A) | Potency (CAOV3) | Potency (Es-2) | Potency (HeLa) | Potency (Hek293T) | Potency (JEG-3) | Potency (OV90)

COc1nc2ccc(Br)cc2cc1[C@@H](c1ccccc1)[C@@](O)(CCN(C)C)c1cccc2ccccc12
active: Potency (NIH3T3) 18.4 µM
inactive: max response (HaCat) -2.21% | max response (KB-3-1) -1.57% | Potency (C33A) | Potency (CAOV3) | Potency (CASKI) | Potency (Es-2) | Potency (HeLa) | Potency (JEG-3) | Potency (OV90)

NC(=O)C1=CC2C3C=CC2C(OC3=O)O1 (centres undefined)
inactive: max response (HaCat) -28.3% | max response (KB-3-1) 5.92% | max response (NIH3T3) 3.24% | Potency (C33A) | Potency (CAOV3) | Potency (CASKI) | Potency (Es-2) | Potency (HeLa) | Potency (Hek293T) | Potency (OV90)

CCOC(=O)C1(CCOc2ccccc2)CCN(Cc2ccc(O)c(Cl)c2)CC1
inactive: max response (HaCat) 0.37% | max response (KB-3-1) -15.3% | max response (NIH3T3) -16.4% | Potency (C33A) | Potency (CAOV3) | Potency (CASKI) | Potency (Es-2) | Potency (HeLa) | Potency (Hek293T) | Potency (JEG-3) | Potency (OV90)

CCNc1nc(Nc2cc(F)c(C(=O)N3CCOCC3)cc2OC)ncc1C(F)(F)F
inactive: max response (HaCat) 1.43% | max response (KB-3-1) -21.3% | max response (NIH3T3) -2.73% | Potency (C33A) | Potency (CAOV3) | Potency (CASKI) | Potency (Es-2) | Potency (HeLa) | Potency (Hek293T) | Potency (JEG-3) | Potency (OV90)

C=C1C(=O)O[C@@H]2C[C@H](C)C3=CC(=O)[C@H](O)[C@@]3(C)C[C@H]12
inactive: max response (HaCat) 1.47% | max response (KB-3-1) 7.17% | max response (NIH3T3) -23.3% | Potency (C33A) | Potency (CAOV3) | Potency (CASKI) | Potency (Es-2) | Potency (HeLa) | Potency (Hek293T) | Potency (JEG-3) | Potency (OV90)

C=C1/C(=C/C=C2\CCC[C@@]3(C)C2CCC3[C@H](C)/C=C/[C@@H](O)C2CC2)C[C@@H](O)C[C@@H]1O (some centres undefined)
inactive: max response (HaCat) -20.3% | max response (KB-3-1) -9.38% | max response (NIH3T3) -32.1% | Potency (C33A) | Potency (CAOV3) | Potency (CASKI) | Potency (Es-2) | Potency (HeLa) | Potency (Hek293T) | Potency (JEG-3) | Potency (OV90)

NC(=O)c1nc(Nc2ccccc2)sc1NC(=O)C1CCCCC1
inactive: max response (HaCat) -27.5% | outcome (KB-3-1) | max response (NIH3T3) -18.8% | Potency (C33A) | Potency (CAOV3) | Potency (CASKI) | Potency (Es-2) | Potency (HeLa) | Potency (Hek293T) | Potency (JEG-3) | Potency (OV90)
